Active and inactive are the calls of the source. How the calls were made is not given here.
Assay: inhibition of PAO1 biofilm formation – strain PAO1, LB-PBS medium, absorbance 600 nm, primary screen (AID 1176); further: test concentration not given here
Conditions: P. aeruginosa PAO1 growth/biofilm, A600, 12 h; higher = more signal

z-score, inactive:
CON=C(C)CCN1CCCCc2nc(C)c(C)cc21 0.323
CC(=O)OC[C@H]1O[C@H](CCON=C(C)C)C=C[C@@H]1OC(C)=O 0.265
O=C1CCCC=C1C(O)C1CCCCC1 (stereo unspecified) -0.458
COC(=O)CC=C[C@@H](C)[C@@H](C=NOC[C@@H](C)[C@H](OCc1ccccc1)C(C)C)OC -0.892
COC(=O)[C@H](C)NC(=O)CC=C[C@@H](C)[C@@H]1C=C[C@H](O)[C@@H](CO)O1 0.25
C[C@@H](c1ccccc1)N1C(=O)[C@H]2[C@H]3[C@H](O)[C@H](O)CC(=NOCc4ccccc4)[C@@H]3CC[C@H]2C1=O -0.0819
O=C1[C@H]2[C@H]3[C@H](O)[C@H](O)CC(=NOC[C@@H](O)COCc4ccco4)[C@@H]3CC[C@H]2C(=O)N1Cc1ccc2c(c1)OCO2 0.0578
CCCNC(=O)OC[C@H]1O[C@H](CCON=C2C[C@@H](O)[C@@H](O)[C@@H]3[C@@H]4C(=O)N(CC)C(=O)[C@@H]4CC[C@@H]23)C=C[C@@H]1Oc1ccc(OC)cc1 0.429
CC(C)CON=C1C[C@@H](O)[C@@H](O)[C@@H]2[C@@H]3C(=O)N(Cc4ccc5c(c4)OCO5)C(=O)[C@@H]3CC[C@@H]12 -0.249
COc1ccc(COC(=O)NN=C2C[C@@H](O)[C@@H](O)[C@@H]3[C@@H]4C(=O)N([C@@H](C)c5ccccc5)C(=O)[C@@H]4CC[C@@H]23)cc1 -0.0363
C[C@@H]1CC[C@H]2C(=O)N3[C@@H](CC[C@@H](C)[C@@H]3c3ccc(Br)cc3)C(=O)N2[C@H]1c1ccc(Br)cc1 -0.27
